The structures appear in SMILES notation. Values joined by “and” are separate entries in the source; they are usually repeats but may differ in a detail not shown here. Equal entries are not always repeated. About 16,000 (7.3%) of roughly 220,000 compounds were called active. Where a call stands in place of a potency, no number is given. Inconclusive results (about 25%) are left out. Many of the other results were omitted from the sample, so actives are more common in it than they were. Unmarked numbers belong to inactive results. Calls come from the whole dose curve; as a rule, active = well fitted inhibition curve with a large enough effect (not every such curve was filed as active); inconclusive = small, poorly fitted or top-dose-only effect, or another doubt; inactive = no such curve, though single readings can be large or run the other way.
Potency is the fitted concentration of half-maximal effect.

Aldehyde dehydrogenase 1A1 (Homo sapiens), sequence (P00352 whole entry, looked up): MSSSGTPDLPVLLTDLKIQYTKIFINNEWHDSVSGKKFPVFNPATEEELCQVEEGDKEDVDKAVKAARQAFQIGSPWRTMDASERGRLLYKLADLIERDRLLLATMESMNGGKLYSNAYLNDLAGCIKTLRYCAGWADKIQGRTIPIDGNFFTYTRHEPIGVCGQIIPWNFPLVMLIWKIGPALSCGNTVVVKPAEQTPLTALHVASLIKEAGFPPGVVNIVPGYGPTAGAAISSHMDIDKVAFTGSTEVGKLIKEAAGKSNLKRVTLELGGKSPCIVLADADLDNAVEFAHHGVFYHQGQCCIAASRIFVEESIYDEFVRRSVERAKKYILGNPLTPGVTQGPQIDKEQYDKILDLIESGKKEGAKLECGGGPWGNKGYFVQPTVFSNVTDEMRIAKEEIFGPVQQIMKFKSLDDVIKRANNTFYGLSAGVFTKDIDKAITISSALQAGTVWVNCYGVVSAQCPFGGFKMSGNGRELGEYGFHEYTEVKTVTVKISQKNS

This assay has as its target Aldehyde dehydrogenase 1A1 (Homo sapiens) (UniProt P00352). Description: qHTS Assay for Inhibitors of Aldehyde Dehydrogenase 1 (ALDH1A1). To be noted: Purified ALDH1A1, NADH fluorescence, propionaldehyde substrate; series mostly up to 75.3 µM. (qHTS replaces the single test concentration by a dilution series.)
As for `CCOC(=O)c1c(NC(=O)C2CC=CCC2C(=O)O)sc(C)c1CC` (stereo unspecified), the Potency result is “inactive”. Still for that read-out and setting: the result for `CCOC(=O)c1c(C)[nH]c2c1-c1ccccc1C(=O)C2=O` reads “inactive”.

As for `COc1ccc(-n2nc(C(=O)Nc3cc(OC)c(OC)c(OC)c3)c3ccccc3c2=O)c(OC)c1`, the Potency entry is “inactive”. Still for that read-out and setting: with `CC(C)CC[n+]1ccn(C2=C([O-])c3ccccc3C(=O)/C2=N\S(=O)(=O)c2ccccc2)c1` the figure was 8.91 µM (active); with `O=C(COc1ccccc1)NCc1ccc2c(c1)OCO2`, “inactive”. As for `COc1cc(NC(=S)NNC(=O)CC(C)C)c(OC)cc1Cl`, the Potency is 25.1 µM (active). With `CCOc1ccc(-n2c(SCC(=O)NC3CCS(=O)(=O)C3)nnc2-c2cccnc2)cc1` (stereo unspecified), the Potency result was “inactive”. Same read-out and setting: with `CC(C)NC(=S)N1CCN(S(C)(=O)=O)CC1` the entry was “inactive”; with `COC(=O)C(C)N=Cc1ccccc1` (stereo unspecified), “inactive”.

Regarding `Cc1sc2nc(CC(N)=O)[nH]c(=O)c2c1-c1ccccc1`, the Potency was 7.08 µM (active). The same measure, in the same setting: the result for `CN(Cc1nc2ccc(F)cc2[nH]1)Cc1nc(CC2CC2)no1` reads “inactive”; that for `O=C(Nc1ccc(Cl)cn1)c1ccc2c(c1)OCCO2`, “inactive”; that for `COc1ccc(C(=O)Nc2ccc(N3CCC(C)CC3)cc2)cc1Br`, “inactive”. Still for that read-out and setting: with `CCCCN(C(=O)COc1ccc(NC(C)=O)cc1)C1CCS(=O)(=O)C1` (stereo unspecified) the entry was “inactive”.

With `C/C(=C\C(=O)c1ccccc1)Nc1cccc(O)c1`, the Potency entry was “inactive”. The same measure, in the same setting: with `CC1CCCCC1NC(=O)C1CCCN1S(=O)(=O)c1cccc2nsnc12` (stereo unspecified) the entry was “inactive”; with `COc1ccc(CNc2c(CO)cnc3c2cnn3C)cc1`, “inactive”; with `CCNC(=O)NNC(=O)C1CC(c2cccs2)=NO1` (stereo unspecified), “inactive”.

Consider `COC(=O)C1=C(C(=O)OC)[C@@H]2N(C)c3ccccc3[C@@]23C[C@@H](C(=O)OC)N(S(=O)(=O)c2ccc(Br)cc2)C3=N1`, for which the activity, negative = inhibition is 6.9% [at 13.5 µM].

For the compound `Cc1ccc(C)c(NC(CC(=O)c2ccccc2)C(=O)OCC(=O)c2cccs2)c1` (stereo unspecified), the Potency is 7.08 µM (active). On the same count and under the same terms, with `Cc1ccc(-c2c[n+](=O)c3c(n2[O-])CCC3)cc1` the entry was “inactive”; with `COc1ccccc1-n1c(CNC(=O)c2ccccc2)nnc1SCC(=O)Nc1nnc(C)s1`, “inactive”.

For `O=C1CCCCC(=O)c2ccccc2N1`, the Potency entry was “inactive”. Still for that read-out and setting: the result for `O=C(CCl)NNc1cccc(Cl)n1` reads 10 µM (active); that for `O=C(CCC(=O)Nc1ccccc1)N/N=C/c1ccccc1F`, “inactive”; that for `Cc1nn2cc(-c3ccc(Cl)cc3)cnc2c1Br`, “inactive”. The same measure, in the same setting: the result for `O=C(c1ccncc1)c1ccc([N+](=O)[O-])cc1` reads “inactive”; that for `Cc1[nH]c2ccccc2c1-c1ccc(Cl)nn1`, “inactive”; that for `O=C(CN1C(=O)c2ccccc2S1(=O)=O)N1CCc2ccccc21`, “inactive”. Same read-out and setting: with `CCOc1ccc(S(=O)(=O)Nc2ccc(S(=O)(=O)Nc3cc(OC)ccc3OC)cc2)cc1` the figure was 10 µM (active); with `COc1ccc(C(=O)NC(=O)CSc2nnc(-c3ccco3)n2-c2ccccc2)cc1`, 31.6 µM (active).

For the compound `S=c1ccc2ccccc2[nH]1`, the Potency was 25.1 µM (active). Same read-out and setting: the result for `CCCCNC(=O)C1CCC(CNS(=O)(=O)c2ccc(NC(C)=O)cc2)CC1` (stereo unspecified) reads “inactive”; that for `CCCCNC(=O)N1CCN(S(C)(=O)=O)CC1`, “inactive”; that for `COc1ccc2[nH]c(C)c(CCN(Cc3cccs3)C(=S)Nc3ccccc3OC)c2c1`, 25.1 µM (active).

Consider `C=CC(=O)c1ccc2ccccc2c1`, for which the Potency is 11.2 nM (active) and 100 nM (active). With `CCOc1cccc(C(=O)Nc2cccnc2)c1`, the Potency result is “inactive”. Same read-out and setting: the result for `Cc1ccc(NC(=O)Nc2nnc(-c3ccncc3)s2)cc1` reads “inactive”; that for `COc1ccc(CC(NC(C)=O)C(=O)NC2CCN(C(=O)c3ccc(OC)c(OC)c3)CC2)cc1OC` (stereo unspecified), “inactive”.

`C=CCn1c(SCC(=O)/C(C#N)=C(\C)N)nc2sc(C)c(C)c2c1=O`: the Potency result was “inactive”. Same read-out and setting: the result for `CCC1S/C(=N/N=C/c2ccco2)NC1=O` (stereo unspecified) reads “inactive”; that for `CCc1nnc(NC(=O)Cc2cccs2)s1`, “inactive”. The same measure, in the same setting: the result for `CCOC(=O)C1=C(NC(=S)NC(=O)c2ccccc2)c2ccccc2CC1(C)C` reads 20 µM (active); that for `Cc1cc(Cl)ccc1OCCCC(=O)NCc1ccccn1`, “inactive”. Regarding `CCOC(=O)NC(=O)C(=CNc1cccc(OC)c1)C(=O)NC(=O)OCC`, the Potency result is “inactive”. On the same count and under the same terms, with `Cc1ccnc(N2C(=O)c3ccccc3C2Nc2ccc3c(c2)OCCO3)c1` (stereo unspecified) the entry was “inactive”; with `O=C(O)Cc1csc(-c2cccc(Oc3ccccc3)c2)n1`, “inactive”.

`Cn1c(=O)c2c(nc(N3CCCCCC3)n2CC(=O)c2ccc(Br)cc2)n(C)c1=O`: the Potency entry was “inactive”. Still for that read-out and setting: the result for `CCOC(=O)C(C)n1nc(-c2ccccc2)c2ccccc2c1=O` (stereo unspecified) reads “inactive”; that for `Cn1c(=O)c2c(nc(OCc3cccnc3)n2Cc2ccccc2)n(C)c1=O`, 10 µM (active); that for `CCCC(=O)Nc1cc(OCC)c(NC(=O)NC2CCCCC2)cc1OCC`, “inactive”. Same read-out and setting: with `Cc1cccc(C)c1NC(=O)c1ccc(CN2CCc3ccccc3C2)cc1` the entry was “inactive”. With `O=C(O)C1C2C=CC(C2)C1C(=O)N1CCN(CCO)CC1` (stereo unspecified), the Potency result is “inactive”. `Cc1ccc(-c2c(C)n([O-])c3c([n+]2=O)CCC3)cc1`: the Potency entry is “inactive”. Same read-out and setting: the result for `CC1CCC2(CC1)NC(=O)N(Cc1nnc(-c3cccs3)o1)C2=O` (stereo unspecified) reads “inactive”; that for `COc1ccc(/C(N)=N/OC(=O)CCCc2ccccc2)cc1`, “inactive”. In the case of `O=C(NN1C(=O)C2C3C=CC(C3)C2C1=O)c1ccco1` (stereo unspecified), the Potency result is “inactive”.

In the case of `CCOCCCNC(=S)N1CCC(NC(=O)C2CCCCC2)CC1`, the Potency result was “inactive”. For `N#Cc1c(NC(=O)CSc2nc3ccccc3c(=O)n2Cc2ccco2)sc2c1CCCC2`, the Potency was 25.1 µM (active). Still for that read-out and setting: the result for `CCCCOC(=O)c1[nH]c(C)c(C(=O)OC)c1C` reads “inactive”; that for `Cn1cnnc1SCc1nnc(-c2ccccc2Br)o1`, “inactive”; that for `O=C1NC(=Nc2ccc(Cl)cc2)SC1Cc1cccc(Cl)c1Cl` (stereo unspecified), “inactive”. On the same count and under the same terms, with `O=C(NCC1COc2ccccc2O1)C1(c2ccccc2)CCCC1` (stereo unspecified) the entry was “inactive”; with `CCN(CC)C(=O)Oc1ccc(OC(=O)N(CC)CC)cc1`, “inactive”. Still for that read-out and setting: with `CCc1c(C)sc(NC(=O)OC)c1C(=O)N1CCOCC1` the entry was “inactive”; with `O=C(COC(=O)[C@H](Cc1ccccc1)NC(=O)c1cccs1)Nc1cc(F)ccc1F`, 14.1 µM (active).

As for `CCCCCCCC1(C)NC(=O)N(CC(=O)Nc2cc(C)on2)C1=O` (stereo unspecified), the Potency entry is “inactive”. On the same count and under the same terms, the result for `CCNC(=O)N1c2ccccc2Sc2ccccc21` reads “inactive”; that for `CCOc1ccc(CN2CCN(Cc3ccc(C)o3)CC2CCO)cc1` (stereo unspecified), “inactive”. Still for that read-out and setting: with `CCn1c(=S)[nH]c2sc3c(c2c1=O)CCCCC3` the figure was 22.4 µM (active); with `O=c1cnnc(Nc2ccccc2)[nH]1`, “inactive”.

The record behind these values is PubChem BioAssay AID1030 (National Center for Advancing Translational Sciences (NCATS), 2008).
